Data as given in PubChem BioAssay (NCATS).
Where “and” joins values, the source holds several entries; their conditions need not be identical. Equal values may be shown once. Inconclusive results are not listed. A structure can be active in one record and inactive in another. Calls of active or inactive are those of the source. Unless noted, calls come from the whole dose curve; as a rule, active = well fitted curve in the direction sought with a large enough effect; inconclusive = small, poorly fitted or top-dose-only effect, or another doubt; inactive = no such curve, though single readings can be large; an effect the other way counts as inactive or inconclusive.

Tests used:
WaGa = assay: qHTS assay to identify novel small-molecules to repurpose for Merkel cell carcinoma treatment (AID 1296009); settings: MCC and control cell lines, CellTiter-Glo viability, 72 h; series mostly up to 46 µM; note: nearly all actives have a fitted effect of over 60% in size; note: potency is the fitted concentration of half-maximal effect
Summary of the method: (§1)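 72 hr, 37 degree celsius; NPC 8-pt / MIPE 11-pt dose response; compound pinned in DMSO; CellTiter-Glo, 10 min RT, luminescence; normalized to no-cell and DMSO controls.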

CASKI = assay: Primary qHTS to identify gynecologic anti-cancer compounds using libraries of approved drugs and bioactive compounds (AID 1345084); settings: Gynecologic cancer cell panel viability, ATPlite luminescence, 48 h; series mostly up to 57.5 µM; note: nearly all actives have a fitted effect of over 55% in size; note: potency is the fitted concentration of half-maximal effect
Summary of the method: (§2)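 48 h compound exposure at 37 C, 5% CO2; five-point qHTS. ATPlite luminescence readout of cell ATP.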

HeLa = assay: as above; settings: Gynecologic cancer cell panel viability, ATPlite luminescence, 48 h; series mostly up to 57.5 µM
Summary of the method: as §2

JEG-3 = assay: as above; settings: Gynecologic cancer cell panel viability, ATPlite luminescence, 48 h; series mostly up to 57.5 µM
Summary of the method: as §2

OV90 = assay: as above; settings: Gynecologic cancer cell panel viability, ATPlite luminescence, 48 h; series mostly up to 57.5 µM
Summary of the method: as §2

Tov112D = assay: as above; settings: Gynecologic cancer cell panel viability, ATPlite luminescence, 48 h; series mostly up to 57.5 µM
Summary of the method: as §2

astro = assay: Drug repurposing screens with cells derived from glioblastoma tumor samples (AID 1345199); settings: viability, ATP luminescence, 48 h; series mostly up to 45.9 µM; note: nearly all actives have a fitted effect of over 40% in size; note: potency is the fitted concentration of half-maximal effect; for activity, negative = cell killing: % is set by controls: 0 for no effect and ±100 for the full control effect
Summary of the method: (§3)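 Four patient lines of CD133+ GBM neurospheres were screened at several concentrations; hits were retested in those lines plus three slower-growing GBM lines, using 48-hour treatment and ATP-based viability.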

[1] = qHTS assay to identify inhibitors of the type 1 interferon - major histocompatibility complex class I in skeletal muscle: Counter screen cell viability and HiBit confirmation (AID 1347412); settings: iHSKM muscle cells + IFN-b, HiBiT or CellTiter-Glo, 24 h; Potency: HiBiT; Viability, at 45.9 µM (top of the series); note: % is set by controls: 0 for no effect and ±100 for the full control effect; nearly all actives have a fitted effect of over 60% in size
Summary of the method: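 After 24 h with human IFN-beta (4 ng/ml) and compound titrations (top 46 uM final, 1:3, 12 points), HLA-B HiBit myoblasts were lysed for either Nano-Glo HiBiT luminescence or CellTiter Glo viability on paired plates.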

C33A = assay: Primary qHTS to identify gynecologic anti-cancer compounds using libraries of approved drugs and bioactive compounds (AID 1345084); settings: Gynecologic cancer cell panel viability, ATPlite luminescence, 48 h; series mostly up to 57.5 µM; note: nearly all actives have a fitted effect of over 55% in size; note: potency is the fitted concentration of half-maximal effect
Summary of the method: as §2

CAOV3 = assay: as above; settings: Gynecologic cancer cell panel viability, ATPlite luminescence, 48 h; series mostly up to 57.5 µM
Summary of the method: as §2

Es-2 = assay: as above; settings: Gynecologic cancer cell panel viability, ATPlite luminescence, 48 h; series mostly up to 57.5 µM
Summary of the method: as §2

Hek293T = assay: as above; settings: Gynecologic cancer cell panel viability, ATPlite luminescence, 48 h, control line for the selectivity index; series mostly up to 57.5 µM
Summary of the method: as §2

PA-1 = assay: as above; settings: Gynecologic cancer cell panel viability, ATPlite luminescence, 48 h; series mostly up to 57.5 µM
Summary of the method: as §2

SKOV3 = assay: as above; settings: Gynecologic cancer cell panel viability, ATPlite luminescence, 48 h; series mostly up to 57.5 µM
Summary of the method: as §2

Tov-21-G = assay: as above; settings: Gynecologic cancer cell panel viability, ATPlite luminescence, 48 h; series mostly up to 57.5 µM
Summary of the method: as §2

[2] = Drug repurposing screens with cells derived from glioblastoma tumor samples (AID 1345199); settings: GBM patient neurospheres viability, ATP luminescence, 48 h; note: nearly all actives have a fitted effect of over 40% in size; note: potency is the fitted concentration of half-maximal effect; for activity, negative = cell killing: % is set by controls: 0 for no effect and ±100 for the full control effect
Summary of the method: as §3

UISO = assay: qHTS assay to identify novel small-molecules to repurpose for Merkel cell carcinoma treatment (AID 1296009); settings: MCC and control cell lines, CellTiter-Glo viability, 72 h; series mostly up to 46 µM; note: nearly all actives have a fitted effect of over 60% in size; note: potency is the fitted concentration of half-maximal effect
Summary of the method: as §1

[3] = molecular target: Nuclear receptor subfamily 1 group I member 2 (Rattus norvegicus) (UniProt Q9R1A7); assay: qHTS assay for small molecule activators of the rat pregnane X receptor (rPXR) signaling pathway (AID 651751; call rule not given here; note: 0% is about no effect); settings: rPXR reporter cells, luciferase (One-Glo), 24 h
[4] = qHTS assay for small molecule activators of the human pregnane X receptor (PXR) signaling pathway (AID 720659; call rule not given here; note: 0% is about no effect)
[5] = at 45.9 µM (top of the series), tumour line B
[6] = at 45.9 µM (top of the series), tumour line D
[7] = at 46.1 µM (top of the series), tumour line C
[8] = at 91.6 µM (top of the series), tumour line B
[9] = at 99.2 µM (top of the series), tumour line C

Nuclear receptor subfamily 1 group I member 2 (Rattus norvegicus), sequence (Q9R1A7 whole entry, looked up): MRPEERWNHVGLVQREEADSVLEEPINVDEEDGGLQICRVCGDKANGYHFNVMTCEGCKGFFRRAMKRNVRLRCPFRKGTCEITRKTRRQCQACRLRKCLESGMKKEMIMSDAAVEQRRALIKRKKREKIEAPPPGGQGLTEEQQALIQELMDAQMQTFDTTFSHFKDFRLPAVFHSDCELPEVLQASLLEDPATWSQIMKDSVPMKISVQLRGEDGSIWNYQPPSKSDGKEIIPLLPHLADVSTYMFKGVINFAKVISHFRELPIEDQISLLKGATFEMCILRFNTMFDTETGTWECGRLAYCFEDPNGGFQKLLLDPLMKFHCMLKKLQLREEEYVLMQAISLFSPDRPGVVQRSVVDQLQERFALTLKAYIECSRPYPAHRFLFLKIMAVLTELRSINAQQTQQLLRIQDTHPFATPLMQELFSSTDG

CCN(CC)CCOc1ccc(/C(=C(\Cl)c2ccccc2)c2ccccc2)cc1
active: Potency (WaGa) 26.6 µM | Potency (OV90) 14.1 µM | Potency (astro) 17.8 µM
inactive: Potency (CASKI) | Potency (HeLa) | Potency (JEG-3) | Potency (Tov112D) | Potency [1]

Cc1ccc(/C=N/n2c(-c3ccccc3)csc2=S)cc1
inactive: Potency (C33A) | Potency (CAOV3) | Potency (CASKI) | Potency (Es-2) | Potency (HeLa) | Potency (Hek293T) | Potency (JEG-3) | Potency (OV90) | Potency (PA-1) | Potency (SKOV3) | Potency (Tov-21-G) | Potency (Tov112D) | activity, negative = cell killing [2, 5] -0.779% | activity, negative = cell killing [2, 6] -6.23% | activity, negative = cell killing [2, 7] -16.1% | Potency (astro)
active: Potency ([2]; tumour line A) 17.8 µM

CCC1=C[C@@H]2CN(C1)Cc1c([nH]c3ccccc13)[C@@](C(=O)OC)(c1cc3c(cc1OC)N(C)[C@H]1[C@@](O)(C(=O)OC)[C@H](OC(C)=O)[C@]4(CC)C=CCN5CC[C@]31[C@@H]54)C2
active: Potency (UISO) 0.0119 µM | Potency (CAOV3) 10 µM

O=C1CC[C@H](C(=O)N2CCCCC2)N1
inactive: Potency (C33A) | Potency (CAOV3) | Potency (CASKI) | Potency (Es-2) | Potency (HeLa) | Potency (Hek293T) | Potency (JEG-3) | Potency (OV90) | Potency (PA-1) | Potency (SKOV3) | Potency (Tov-21-G) | Potency (Tov112D) | Potency (astro)

Nc1nc(=O)n([C@@H]2O[C@H](CO)[C@@H](O)[C@@H]2F)cc1I
inactive: Potency (C33A) | Potency (CAOV3) | Potency (CASKI) | Potency (Es-2) | Potency (HeLa) | Potency (Hek293T) | Potency (JEG-3) | Potency (OV90) | Potency (PA-1) | Potency (SKOV3) | Potency (Tov-21-G) | Potency (Tov112D)

O=C(O)Cc1ccc(OCCNC[C@H](O)c2ccccc2)cc1
inactive: Potency (C33A) | Potency (CAOV3) | Potency (CASKI) | Potency (Es-2) | Potency (HeLa) | Potency (Hek293T) | Potency (JEG-3) | Potency (OV90) | Potency (PA-1) | Potency (SKOV3) | Potency (Tov-21-G) | Potency (Tov112D) | activity, negative = cell killing [2, 5] -8.45% | activity, negative = cell killing [2, 6] 5.34% | activity, negative = cell killing ([2]; at 46 µM (top of the series), tumour line A) -29.2% | activity, negative = cell killing [2, 7] 9.13% | Potency (astro)

CN(C)[C@@H]1C(=O)C(C(N)=O)=C(O)[C@@]2(O)C(=O)C3=C(O)c4c(O)cccc4C[C@H]3C[C@@H]12
inactive: Potency (C33A) | Potency (CAOV3) | Potency (CASKI) | Potency (Es-2) | Potency (HeLa) | Potency (Hek293T) | Potency (JEG-3) | Potency (OV90) | Potency (PA-1) | Potency (SKOV3) | Potency (Tov-21-G) | Potency (Tov112D)

O=c1[nH]sc2cc(Cl)ccc12
inactive: Potency (WaGa) | Potency (CASKI) | Potency (HeLa) | Potency (JEG-3) | Potency (OV90) | Potency (Tov112D)

O=C1NC(c2cccc([N+](=O)[O-])c2)=CCN1c1ccccc1O
inactive: Potency (C33A) | Potency (CAOV3) | Potency (Es-2) | Potency (HeLa) | Potency (OV90) | Potency (PA-1) | Potency (Tov-21-G)

CCCC(=O)c1cc(O)c(O)cc1O
inactive: Potency (C33A) | Potency (CAOV3) | Potency (CASKI) | Potency (Es-2) | Potency (HeLa) | Potency (Hek293T) | Potency (JEG-3) | Potency (OV90) | Potency (Tov-21-G) | Potency (Tov112D) | activity, negative = cell killing [2, 8] -19.8% | activity, negative = cell killing [2, 9] -23.6% | max response [3] -4.26% | outcome [4]

COc1ccc([C@@H]2Sc3ccccc3NC(=O)[C@@H]2O)cc1
inactive: Potency (C33A) | Potency (CAOV3) | Potency (CASKI) | Potency (Es-2) | Potency (HeLa) | Potency (JEG-3) | Potency (OV90)

CC(C)(c1ccc(O)cc1)c1ccc(O)cc1
inactive: Potency (C33A) | Potency (CAOV3) | Potency (CASKI) | Potency (Es-2) | Potency (HeLa) | Potency (Hek293T) | Potency (JEG-3) | Potency (PA-1) | Potency (SKOV3) | Potency (Tov-21-G) | Potency (Tov112D) | activity, negative = cell killing [2, 8] -24% | activity, negative = cell killing [2, 9] -43.4% | max response [3] 7.46% and 2.86% and -5.15%

O=C1Nc2ccccc2C1(c1ccc(O)cc1)c1ccc(O)cc1
inactive: Potency (CASKI) | Potency (Es-2) | Potency (HeLa) | Potency (Hek293T) | Potency (JEG-3) | Potency (PA-1) | Potency [1]

COc1cc2nc(Cl)nc(N)c2cc1OC
inactive: Potency (C33A) | Potency (CASKI) | Potency (Es-2) | Potency (HeLa) | Potency (Hek293T) | Potency (JEG-3) | Potency (OV90) | Potency (PA-1) | Potency (SKOV3) | Potency (Tov-21-G) | Potency (Tov112D)

CCCCCC(=O)O[C@]1(C(C)=O)CC[C@H]2[C@@H]3CCC4=CC(=O)CC[C@]4(C)[C@H]3CC[C@@]21C
inactive: Potency (CASKI) | Potency (Es-2) | Potency (JEG-3) | Potency (PA-1) | Potency (Tov-21-G) | Potency (Tov112D)

C[C@H](N)C(=O)N[C@@H](C)C(=O)NC1[C@H]2CN(c3nc4c(cc3F)c(=O)c(C(=O)O)cn4-c3ccc(F)cc3F)C[C@@H]12 (some centres not stated)
inactive: Potency (C33A) | Potency (CAOV3) | Potency (CASKI) | Potency (Es-2) | Potency (HeLa) | Potency (JEG-3) | Potency (OV90) | Potency (SKOV3) | Potency (Tov-21-G) | Potency (Tov112D)

N#C/C(=C1/SC[C@@H](c2ccc(Cl)cc2Cl)S1)n1ccnc1
inactive: Potency (C33A) | Potency (CAOV3) | Potency (CASKI) | Potency (Es-2) | Potency (HeLa) | Potency (Hek293T) | Potency (JEG-3) | Potency (PA-1) | Potency (SKOV3) | Potency (Tov-21-G) | Potency (Tov112D) | activity, negative = cell killing [2, 5] -20.5% and -14.1% | Potency (astro)
active: Potency ([2]; tumour line A) 11.2 µM and 20 µM | Potency ([2]; tumour line D) 11.2 µM

CCOC(=O)N1CCC(n2c(=O)[nH]c3cc(Cl)ccc32)CC1
inactive: Potency (C33A) | Potency (CAOV3) | Potency (CASKI) | Potency (Es-2) | Potency (HeLa) | Potency (PA-1) | Potency (Tov-21-G) | Potency (Tov112D)

CC(NCCC(c1ccccc1)c1ccccc1)c1ccccc1 (configuration not stated)
active: Potency (OV90) 28.2 µM | Potency (astro) 25.1 µM
inactive: Potency (Es-2) | Potency (HeLa) | Potency (Hek293T) | Potency (JEG-3) | Potency (Tov-21-G)

Nc1c2ccccc2nc2ccccc12
inactive: activity, negative = cell killing [2, 7] -4.16%
active: Potency (Es-2) 14.1 µM | Potency (Hek293T) 8.91 µM | Potency (OV90) 28.2 µM | Potency (Tov-21-G) 14.1 µM | Potency ([2]; tumour line A) 25.1 µM | Potency ([2]; tumour line B) 12.6 µM | Potency ([2]; tumour line D) 10 µM | Potency (astro) 10 µM
